PubChem BioAssay AID1159580 (chemical genetic matrix, 2015)
About 2,000 (36%) of roughly 5,500 compounds were called active. Another 18% or so got no clear call; they are omitted. Rule as the data show it: active = normalized growth mostly below about 0.91 (no sharp cut-off); inconclusive = no clear call, values can overlap the other calls; inactive = mostly above about 0.92. Some of the results follow.

Assay: chemical genetic growth profiling, strain panel (AID 1159580);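 also: tested at 20 µM; growth read once vehicle control cultures reached saturation at 30 °C; 1 = growth at the plate median or of vehicle wells; lower values mean less growth of the strain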
Conditions: S. cerevisiae deletion strains, growth OD

Measured: normalized growth

NC(=O)c1ccccc1
inactive: locus YAL040C, strain CLN3, hits give low values 0.923 | locus YCL061C, strain MRC1 (second series), hits give low values 1.01 | locus YER002W, strain NOP16, hits give low values 0.988 | locus YGR078C, strain PAC10, hits give low values 0.997 | locus YGR229C, strain SMI1, hits give low values 1.04 | locus YNL153C, strain GIM3, hits give low values 1.01 | locus YNL175C, strain NOP13, hits give low values 0.972 | locus YNL197C, strain WHI3, hits give low values 0.979 | locus YNL224C, strain SQS1, hits give low values 0.997 | locus YOR083W, strain WHI5 (second series), hits give low values 0.952

NC(=O)c1cccnc1
inactive: locus YAL021C, strain ccr4, hits give low values 0.969 | locus YAL026C, strain drs2, hits give low values 0.979 | locus YAL030W, strain snc1, hits give low values 0.958 | locus YBL061C, strain skt5, hits give low values 0.971 | locus YBR009C, strain hhf1, hits give low values 0.974 | locus YBR023C, strain chs3, hits give low values 0.98 | locus YBR171W, strain sec66, hits give low values 0.968 | locus YBR231C, strain swc5, hits give low values 0.995 | locus YBR279W, strain paf1, hits give low values 0.991 | locus YCL011C, strain gbp2, hits give low values 0.979 | locus YCL016C, strain dcc1, hits give low values 0.978 | locus YCL061C, strain MRC1, hits give low values 0.986 | locus YCL069W, strain vba3, hits give low values 0.986 | locus YCR088W, strain abp1, hits give low values 0.97 | locus YDL005C, strain med2, hits give low values 0.966 | locus YDL040C, strain nat1, hits give low values 0.992 | locus YDR001C, strain nth1, hits give low values 0.972 | locus YDR069C, strain doa4, hits give low values 0.972 | locus YDR137W, strain rgp1, hits give low values 0.994 | locus YDR159W, strain sac3, hits give low values 0.97 | locus YDR195W, strain ref2 0.996 | locus YDR297W, strain sur2, hits give low values 0.975 | locus YDR334W, strain swr1, hits give low values 0.928 | locus YDR335W, strain msn5, hits give low values 0.975 | locus YDR392W, strain spt3, hits give low values 0.985 | locus YEL003W, strain gim4, hits give low values 0.975 | locus YEL037C, strain rad23, hits give low values 0.987 | locus YEL061C, strain CIN8 (second series), hits give low values 0.983 | locus YER015W, strain faa2, hits give low values 0.992 | locus YER016W, strain bim1, hits give low values 0.981 | locus YER111C, strain swi4, hits give low values 0.985 | locus YER155C, strain BEM2 (second series), hits give low values 0.98 | locus YFR010W, strain ubp6, hits give low values 0.971 | locus YGL167C, strain pmr1, hits give low values 0.984 | locus YGL173C, strain kem1, hits give low values 0.957 | locus YGL227W, strain vid30, hits give low values 0.959 | locus YGL240W, strain doc1, hits give low values 0.963 | locus YGL253W, strain hxk2, hits give low values 0.998 | locus YHR013C, strain ard1, hits give low values 0.972 | locus YHR027C, strain rpn1, hits give low values 0.959 | locus YHR030C, strain SLT2, hits give low values 0.971 | locus YHR079C, strain IRE1, hits give low values 0.961 | locus YHR142W, strain chs7, hits give low values 0.976 | locus YJL092W, strain hpr5, hits give low values 0.982 | locus YJL095W, strain BCK1 (second series), hits give low values 0.979 | locus YJL095W, strain BCK1, hits give low values 0.974 | locus YJL115W, strain asf1, hits give low values 0.96 | locus YJL129C, strain trk1, hits give low values 0.996 | locus YJL154C, strain vps35, hits give low values 0.964 | locus YJL164C, strain tpk1, hits give low values 0.992 | locus YJL166W, strain qcr8, hits give low values 0.978 | locus YJL187C, strain SWE1, hits give low values 0.982 | locus YJR066W, strain TOR1, hits give low values 0.928 | locus YKL160W, strain elf1, hits give low values 0.991 | locus YKR026C, strain gcn3, hits give low values 0.976 | locus YKR091W, strain srl3, hits give low values 0.986 | locus YLL001W, strain dnm1, hits give low values 0.991 | locus YLL026W, hits give low values 0.951 | locus YLL041C, strain sdh2, hits give low values 0.982 | locus YLR027C, strain aat2, hits give low values 0.948 | locus YLR113W, strain HOG1, hits give low values 0.973 | locus YLR221C, strain rsa3, hits give low values 0.974 | locus YLR258W, strain gsy2, hits give low values 0.984 | locus YLR262C, strain YPT6 (second series), hits give low values 0.965 | locus YLR320W, strain mms22, hits give low values 1 | locus YLR342W, strain FKS1, hits give low values 0.983 | locus YLR357W, strain rsc2, hits give low values 0.979 | locus YLR370C, strain arc18, hits give low values 0.986 | locus YLR384C, strain iki3, hits give low values 0.987 | locus YML120C, strain ndi1, hits give low values 0.982 | locus YMR058W, strain fet3, hits give low values 0.979 | locus YMR125W, strain sto1, hits give low values 0.963 | locus YMR129W, hits give low values 0.99 | locus YMR205C, strain PFK2, hits give low values 0.962 | locus YMR231W, strain pep5, hits give low values 0.978 | locus YNL071W, strain lat1, hits give low values 0.975 | locus YNL183C, strain NPR1, hits give low values 0.949 | locus YNL209W, strain ssb2, hits give low values 0.979 | locus YNL248C, strain rpa49, hits give low values 0.973 | locus YNL322C, strain KRE1 (second series), hits give low values 0.98 | locus YNR049C, strain mso1, hits give low values 0.966 | locus YOR001W, strain rrp6, hits give low values 0.983 | locus YOR070C, strain gyp1, hits give low values 0.983 | locus YOR080W, strain dia2, hits give low values 0.978 | locus YOR083W, strain WHI5, hits give low values 0.986 | locus YOR106W, strain vam3, hits give low values 0.986 | locus YOR231W, strain MKK1, hits give low values 0.975 | locus YOR265W, strain rbl2, hits give low values 0.983 | locus YOR270C, strain vph1, hits give low values 0.978 | locus YOR290C, strain snf2, hits give low values 0.996 | locus YPL051W, strain arl3, hits give low values 0.999 | locus YPL078C, strain atp4, hits give low values 0.98 | locus YPL106C, strain sse1, hits give low values 0.927 | locus YPL240C, strain hsp82, hits give low values 0.978 | locus YPL256C, strain CLN2, hits give low values 0.992
